Measurements reported in PubChem BioAssay (NCI).
This is part of a sample that, as a whole, favours compounds with a hit. Of some 83,000 tested, about 20% had one in any assay.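 48-hour exposure, single concentration, 96-well plates; percent growth endpoint where 0 means no net growth. Active: below 10.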 Values without a mark were called inactive. Calls of active or inactive are those of the source.

Assays:
Assay in all cases: NCI-60 one-dose screen, 48 h (100 = growth as untreated, 0 = no growth, -100 = all killed)
[1] = system: A549/ATCC NSCLC; details: 10 µM unless noted
[2] = system: DU-145 prostate; details: 10 µM unless noted
[3] = system: K-562 leukemia; details: 10 µM unless noted
[4] = system: RXF 393 renal; details: 10 µM unless noted
[5] = system: UACC-257 melanoma; details: 10 µM unless noted
[6] = system: HT29 colon; details: 10 µM unless noted
[7] = system: SNB-75 CNS; details: 10 µM unless noted
[8] = system: PC-3 prostate; details: 10 µM unless noted
[9] = system: SK-MEL-5 melanoma; details: 10 µM unless noted
[10] = system: UACC-62 melanoma; details: 10 µM unless noted
[11] = system: SK-MEL-2 melanoma; details: 10 µM unless noted
[12] = system: ACHN renal; details: 10 µM unless noted
[13] = system: A498 renal; details: 10 µM unless noted
[14] = system: HL-60(TB) leukemia; details: 10 µM unless noted
[15] = system: MOLT-4 leukemia; details: 10 µM
[16] = system: OVCAR-8 ovarian; details: 10 µM unless noted
[17] = system: OVCAR-5 ovarian; details: 10 µM unless noted
[18] = system: HS 578T breast; details: 10 µM unless noted
[19] = system: NCI/ADR-RES ovarian; details: 10 µM unless noted
[20] = system: T-47D breast; details: 10 µM unless noted

| Compound | growth [1] | growth [2] | growth [3] | growth [4] | growth [5] | growth [6] | growth [7] | growth [8] | growth [9] | growth [10] | growth [11] | growth [12] | growth [13] | growth [14] | growth [15] | growth [16] | growth [17] | growth [18] | growth [19] | growth [20] |
| --- | --- | --- | --- | --- | --- | --- | --- | --- | --- | --- | --- | --- | --- | --- | --- | --- | --- | --- | --- | --- |
| N#Cc1ncc(/N=C/c2ccc(N(CCCl)CCCl)cc2)s1 | 86% | 49.2% | 37.6% | 84.7% | 82.4% | 91.6% | 61.6% | 66.9% | 88.4% | 32% | 57% | 33.8% | 88.2% | 39.3% | 42.7% | 78.3% | 100% | 90.4% | 70.8% | 64.2% |
| CNc1ccc(C(=O)CC(O)CCC(C)C2OC(=O)CC(O)CC(=O)CC(O)CC(O)CC(O)CC(O)CC3(O)CC(O)C(C(=O)OC)C(CC(O[C@@H]4O[C@H](C)[C@@H](O)[C@H](N)[C@@H]4O)/C=C/C=C/C=C/C=C/C=C/C=C/C=C/C2C)O3)cc1 (stereo partly specified) | -65% (active) | -75.3% (active) | 34.5% | -20% (active) | -79.7% (active) | -21.2% (active) | 42.6% | 15% | 2.72% (active) | 3.05% (active) | -8.57% (active) | -79.5% (active) | -54.2% (active) | – | -13.8% (active) | -22.3% (active) | -9.42% (active) | 6.91% (active) | -35.9% (active) | -2.05% (active) |
| Cc1ccc(C[As+](c2ccccc2)(c2ccccc2)c2ccccc2)cc1 | 7.2% (active) | 23.8% | 9.47% (active) | 8.64% (active) | -17.5% (active) | -3.93% (active) | 15.1% | 7.95% (active) | -65.3% (active) | 8.38% (active) | -16.9% (active) | 49% | -11% (active) | -26.8% (active) | 14% | 9.13% (active) | 31.8% | 21% | 99.2% | -3.86% (active) |
| O=S(=O)(c1ccc(Cl)cc1)C(Cl)(Cl)Cl | 56.6% | 49.4% | 19.6% | -5.22% (active) | 28.2% | 12.2% | 39.6% | 49.1% | 42.5% | 46.6% | 25.1% | 26.1% | 56.4% | 1.02% (active) | 16.2% | 58.5% | 78.9% | 55.8% | 29% | 11.4% |
| O=C(CI)Nc1ccc(Br)cc1 | 90.9% | 23.3% | -41.1% (active) | 26.5% | 92.9% | -87.4% (active) | 96.7% | 87.3% | 62.6% | 79.2% | 76.4% | -79.8% (active) | 142% | 69.6% | -28.4% (active) | 11.9% | 94.9% | 132% | 100% | 26.7% |
| O=[As]c1ccc(C(=O)c2ccc(Oc3ccccc3)cc2)cc1 (stereo unspecified) | -94.8% (active) | -94% (active) | -17.8% (active) | -100% (active) | -99.4% (active) | -77.6% (active) | -92% (active) | -61.4% (active) | -100% (active) | -98.1% (active) | -95.2% (active) | -100% (active) | -97.7% (active) | -23.4% (active) | -25.2% (active) | -97.3% (active) | -95.4% (active) | 59.7% | -52.4% (active) | -47.2% (active) |
| CN1CCN(C(=O)COc2ccc(/C=C3\CC4C5CC=C6CC(Cl)CCC6(C)C5CCC4(C)C3=O)cc2)CC1 (stereo unspecified) | 65% | 64.9% | 18.3% | 79% | 38.8% | -9.75% (active) | 86.8% | 71.3% | 80.4% | 90% | 89.8% | 80.1% | 75.3% | 38.3% | 59.3% | 78.9% | 99.7% | – | 69.2% | 71.2% |
| S=P(Nc1ccccc1)(Nc1ccccc1)c1ccccc1 | 91.8% | 122% | – | 98.5% | 102% | 104% | 96.7% | 85.9% | 92.1% | 84.2% | 105% | 102% | 70.6% | – | – | 111% | 99.6% | 107% | 88.3% | 87.5% |
| CCCCN(CCCC)CC(O)c1ccccc1 (stereo unspecified) | 104% | 113% | 103% | 116% | 106% | 109% | 91.5% | 111% | 118% | 105% | 115% | 102% | 82.6% | 111% | 97.2% | 109% | 93.6% | 97.5% | 105% | 127% |
| CCCCCN(CCCCC)CC(O)c1ccc(C)c(Cl)c1 (stereo unspecified) | 92.7% | 118% | 92.5% | – | 95.4% | 79% | 90.9% | 91.8% | 103% | 90.5% | 101% | 92.7% | 78.5% | 116% | 110% | 102% | 83.8% | 102% | 104% | 91.2% |
| Cc1ccc(C(=O)C2CN(C)CCC2(O)c2ccc(C)cc2)cc1 (stereo unspecified) | 104% | 117% | 123% | 128% | 104% | 113% | 96% | 108% | 114% | 117% | 124% | – | 94% | 106% | 103% | 107% | 122% | 97% | 103% | 102% |
| CC(/C=N/N=C(N)N)=N/N=C(N)N | 106% | 93.9% | 82.1% | – | 113% | 91.8% | 71.5% | 108% | 107% | 93.6% | 14.8% | 94.5% | 90.2% | 84.5% | 101% | 77.8% | 84.4% | 88.6% | 74.3% | 60.1% |
| CC1COC(=O)C1 (stereo unspecified) | 101% | 104% | – | 103% | 104% | 98.2% | 81.9% | 102% | 99.6% | 106% | 99.3% | 108% | 89.2% | 105% | 102% | 104% | 102% | 99.2% | 106% | 95.5% |
| CC[C@H](C)[C@H](NC(=O)Nc1ccccc1)C(=O)N(C)[C@H](C[C@@H](OC(C)=O)c1nc(C(=O)N[C@@H](Cc2ccccc2)C[C@H](C)C(=O)OC)cs1)C(C)C | 23.5% | -3.41% (active) | 15.7% | 0.067% (active) | 60.6% | -23.1% (active) | 5.16% (active) | 21.6% | -70.3% (active) | 15.1% | -15% (active) | 25.1% | -15.6% (active) | -17.2% (active) | 15.7% | 14.6% | 28.9% | 5.14% (active) | 59.1% | 61.6% |
| [Br][Pb]([c]1ccccc1)([c]1ccccc1)[c]1ccccc1 | -99.2% (active) | -97.5% (active) | -46.7% (active) | -83.2% (active) | -99% (active) | -73.4% (active) | -100% (active) | -80.6% (active) | -100% (active) | -92.2% (active) | -96.6% (active) | -92.8% (active) | -100% (active) | -39.9% (active) | -24.4% (active) | -100% (active) | -93.1% (active) | -35.6% (active) | -71.6% (active) | -72% (active) |
| CN1C(=O)NC(=O)C(N=Nc2ccc(Cl)cc2)C1=O (stereo unspecified) | 101% | 106% | 54.7% | 107% | 105% | 99.1% | 126% | 94.6% | 96% | 49.9% | 117% | 87.9% | 60.9% | 90.7% | 96% | 104% | 98.9% | 114% | 83.5% | 101% |
